Measured values from PubChem BioAssay.

tested on: Plasmodium falciparum Sir2 (PF13_0152, Sir2A); assay: Plasmodium falciparum Sir2A binding compounds – biochemical, small-molecule microarray, 635 nm fluorescence, primary screen (AID 1098); settings: fluorescence 635 nm, higher = more signal;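 note: score merges spot fluorescence intensity with its signal-to-noise ratio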

Compound | composite z-score
CCOc1ccc(N2C(=O)CSC2c2cccc([N+](=O)[O-])c2)cc1 (configuration not stated) | 0.891
COc1cc(CO)cc(I)c1O[C@H]1C=C(C(=O)NCCO)C[C@@H](NC[C@@H]2CCCO2)[C@@H]1O | 0.922
CCCNC(=O)[C@@H]1c2ccccc2C(=O)N(Cc2ccccc2OC)[C@H]1c1ccc(CO)cc1 | 1.37
COCCOC(=O)N1C(=O)[C@@]2(c3cc(C#CCCO)ccc31)[C@H](c1ccc(O)cc1)N1[C@H](c3ccccc3)[C@H](c3ccccc3)OC(=O)[C@H]1[C@@H]2C(=O)N1CCN(c2ncccn2)CC1 | 1.71

tested on: not listed separately; assay: probe aDKK1 binding to arrayed compounds – biochemical, biotinylated probe, 635/667 nm fluorescence, primary screen (AID 1099); settings: small-molecule microarray, higher = more signal;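 note: score merges 667nm spot fluorescence with signal to noise across triplicate slides; reference of the scale not given here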

Compound | composite z-score
COc1cc(CO)cc(I)c1O[C@H]1C=C(C(=O)NCCO)C[C@@H](N(C(=O)c2cc3ccccc3oc2=O)C2CCCCCC2)[C@@H]1O | -0.28
O=C1C2C=CC(C(O)C=Cc3ccc([N+](=O)[O-])cc3)N(n3cnnc3)C2C(=O)N1Cc1ccccc1 (configuration not stated) | 0.341
COCCOC(=O)N1C(=O)[C@@]2(c3ccccc31)[C@H](C(=O)N1CCc3cc(OC)c(OC)cc3C1)[C@H]1C(=O)O[C@H](c3ccccc3)[C@H](c3ccccc3)N1[C@@H]2c1ccc(O)cc1 | 0.0664
C#CCN(C/C=C/c1ccccc1)[C@H](CO)c1ccccc1 | -0.583
O=C1OCCC=C[C@H]2OC34C=CCN(c5ccc(Cl)cc5)C(=O)[C@H]3N(CCCO)C(=O)[C@@H]4C12 (some centres not stated) | -0.227
CCCCC(O)C1C=CC2C(=O)N(C)C(=O)C2N1N1CCCCC1 (configuration not stated) | 0.945
COc1cc2c(cc1OC)CN(C(=O)[C@H]1[C@@H]3C(=O)O[C@@H](c4ccccc4)[C@@H](c4ccccc4)N3[C@@H](c3ccccc3OCCO)[C@]13C(=O)Nc1ccc(C#CCCO)cc13)CC2 | -0.112
COCCCNC(=O)[C@@]1(Cc2ccccc2)N=C(c2ccc(OCCCO)cc2)O[C@H]1c1ccccc1CN=[N+]=[N-] | 1.09
CC(C)Cc1ccc(CN2CC[C@@H](N)C2)cc1 | -0.459
C[N+](C)(C)CCCC[C@@H]1NC(=O)[C@H]2C[C@@H](C(=O)NCCCCCCNC(=O)CS)[C@@H](c3ccc(O)cc3)N2C1=O | -0.0452
COc1ccc(C#Cc2ccc3c(c2)[C@]2(C(=O)N3)[C@H](c3ccc(O)cc3)N3[C@H](c4ccccc4)[C@H](c4ccccc4)OC(=O)[C@H]3[C@@H]2C(=O)N2CCc3cc(OC)c(OC)cc3C2)cc1 | -0.157
[N-]=[N+]=Nc1ccccc1C[C@]1(C(=O)NCC(O)CO)N=C(c2ccc(OCCCO)cc2)O[C@H]1c1ccccc1 (some centres not stated) | 0.603
CC(C)(C)OC(=O)CC[C@]1(C(=O)NCCN2CCOCC2)COC(c2ccc(OCCCO)cc2)=N1 | 0.0968
[N-]=[N+]=NCc1ccccc1C[C@@]1(C(=O)NCC(O)CO)N=C(c2ccc(OCCCO)cc2)O[C@@H]1c1ccccc1 (some centres not stated) | 1.15
CC(C)[Si](C#CCCCC#N)(Oc1ccccc1Br)C(C)C | -0.288
C=CCN1Cc2ccccc2[C@@H]2OC(c3ccc(OCCCO)cc3)=N[C@]2(CCS(=O)(=O)c2ccccc2)C1=O | 0.205
CCOC(=O)C1=C[C@@H](C(C)C)N(S(=O)(=O)c2ccc(C)cc2)[C@H]1c1ccccc1F | 0.398
[N-]=[N+]=NCc1ccccc1[C@@H]1OC(c2ccc(OCCCO)cc2)=N[C@]1(CCS(=O)(=O)c1ccccc1)C(N)=O | 0.775
OCCCC1=CC(C2CC2)N(Cc2cccc(OC(F)(F)F)c2)CC1 (configuration not stated) | -0.454
Cc1ccc([C@H]2C(C(=O)O)=CCN2S(=O)(=O)c2ccc(C)cc2)cc1 | 0.215
COc1ccc([Si](C)(C)[C@H]2[C@H](CCO)O[C@@]3(C(=O)N(Cc4ccccc4)c4ccc(N5CCCCC5=O)cc43)[C@@H]2C)cc1 | -0.0725
CC#CC(=O)Oc1ccc(Br)cc1C=CC(=O)OCC | 0.321
COc1cc(OC)c(C(O)C2C=CC3C(=O)NC(=O)C3N2Nc2ccccn2)cc1Br (configuration not stated) | 0.615
O=C1[C@H]2C=C(I)[C@H](C[C@@H]2OCCCCO)[C@@]12CO2 | -0.0509
C=C(CCCC)/C(=C/C[C@H](OC(C)=O)c1ccc(OCCO)cc1)c1cnc2ccccc2c1 | -0.182
COc1ccc(CCNC(=O)[C@@]2(C)c3ccccc3C(=O)N(c3ccc(C)cn3)[C@H]2c2ccc(CO)cc2)cc1 | -0.0508
C=CCC(OC(C)=O)[C@@H]1[C@@H](N(Cc2ccc(-c3cccc(C(F)(F)F)c3)o2)C(=O)Cc2ccc(OC)cc2)c2cc(OCCCO)ccc2N1C(=O)c1ccc2ccccc2c1 (some centres not stated) | -0.179
CN(C)CCCC[C@@H]1NC(=O)[C@H]2C[C@@H](C(=O)NCCCCCN)[C@@H](c3cccc(OCCO)c3)N2C1=O | 1.33
